Records with an inconclusive call do not appear. Calls of active or inactive are those of the source. Rule for the calls: active = hit-call score of the fitted dose curve at least 0.9, where 1 is the maximum; inconclusive = response in the unintended direction; inactive = score below 0.9.

This test is described as follows: ACEA_ER_AUC_viability: ACEA Biosciences xCELLigence Real-Time Cell Analysis on Estrogen Receptor Agonism for Viability (AID 2283782).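 Note: hit means loss of impedance signal meaning reduced cell growth or viability.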 The method, boiled down: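 Continuous-exposure impedance cell analysis uses T-47D cells in charcoal-stripped serum, eight 1:4 dilutions topping at 100 uM final, biological duplicate. Area under the growth curve at 80 h is fitted against DMSO baseline.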
For `C=CC(=O)OCCCCCCCCCC`, the outcome was inactive. The same measure, in the same setting: the value for `[Cl][Eu]([Cl])[Cl]` was “inactive”; that for `CCC(=O)C1CC(C(C)C)CC=C1C` (configuration not stated) was “inactive”. For `CCCCCCCCCCCCCc1ccccc1`, the result was inactive. Regarding `CC=C(C)C(C)=O`, the outcome was inactive. With `CCCCCCCCCCCC(=O)OCC`, the result was inactive. For the compound `O=C(Oc1ccccc1)c1ccccc1C(=O)Oc1ccccc1`, the AC50 was 86.1 µM (active).

The values are drawn from PubChem BioAssay (EPA / NIEHS).
